Measured values reported in PubChem BioAssay (EPA / NIEHS).
“And” between values parts separate entries of the source, which are not always exact repeats. Equal entries are not always repeated. Results filed as inconclusive are left out. Some structures have more than one record in an assay (separate samples or runs), and their calls can disagree. The source made the active and inactive calls. The calls were made as follows: active = hit-call score of the fitted dose curve at least 0.9, where 1 is the maximum; inconclusive = response in the unintended direction; inactive = score below 0.9.

Each compound was assayed against chimpanzee Androgen Receptor (AR), AR (gene 747460) (UniProt O97775) (assay: NVS_NR_cAR: NovaScreen (NVS) Nuclear Receptor Binding Assay for chimpanzee Androgen Receptor (AR) (AID 2283346);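 also: a loss of bound radioligand signal versus DMSO counts as binding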).
chimpanzee Androgen Receptor (AR), AR (gene 747460), sequence (O97775 whole entry, looked up): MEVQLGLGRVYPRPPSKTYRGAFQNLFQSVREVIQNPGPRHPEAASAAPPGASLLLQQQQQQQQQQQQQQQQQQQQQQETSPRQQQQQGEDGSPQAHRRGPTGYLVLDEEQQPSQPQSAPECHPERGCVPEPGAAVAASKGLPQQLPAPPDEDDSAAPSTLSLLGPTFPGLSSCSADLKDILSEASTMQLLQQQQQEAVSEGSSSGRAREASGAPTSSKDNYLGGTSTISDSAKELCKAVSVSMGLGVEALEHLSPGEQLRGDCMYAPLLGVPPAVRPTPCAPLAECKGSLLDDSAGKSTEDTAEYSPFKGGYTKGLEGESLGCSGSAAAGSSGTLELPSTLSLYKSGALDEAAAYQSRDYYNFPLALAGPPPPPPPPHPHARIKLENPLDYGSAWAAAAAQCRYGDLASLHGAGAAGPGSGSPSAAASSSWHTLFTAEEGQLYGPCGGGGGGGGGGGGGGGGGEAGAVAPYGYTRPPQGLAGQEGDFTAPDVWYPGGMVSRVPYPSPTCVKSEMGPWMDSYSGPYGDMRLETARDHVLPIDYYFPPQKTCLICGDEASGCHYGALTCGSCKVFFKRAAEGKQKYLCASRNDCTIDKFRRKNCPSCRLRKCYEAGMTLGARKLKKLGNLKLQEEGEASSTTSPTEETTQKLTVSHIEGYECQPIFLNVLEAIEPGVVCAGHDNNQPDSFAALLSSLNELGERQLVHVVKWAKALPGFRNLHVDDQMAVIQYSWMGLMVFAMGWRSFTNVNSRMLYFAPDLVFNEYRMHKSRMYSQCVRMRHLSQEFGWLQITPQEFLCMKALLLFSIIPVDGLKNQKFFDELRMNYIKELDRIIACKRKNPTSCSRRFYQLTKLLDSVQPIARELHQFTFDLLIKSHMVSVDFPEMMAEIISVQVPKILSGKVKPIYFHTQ
Experimental: NVS_NR_cAR is a biochemical, single-readout assay that uses extracted gene-proteins from Sf9/Sf21 in a cell-free assay. Measurements were taken 72 hours after chemical dosing in a 96-well plate.NVS_NR_cAR is one of one assay component(s) measured or calculated from the NVS_NR_cAR assay. It is designed to make measurements of radioligand binding, a form of binding reporter, as detected with scintillation counting signals by Lysate-based radiodetection technology.Data from the assay component NVS_NR_cAR was analyzed into 1 assay endpoint. This assay endpoint, NVS_NR_cAR, was analyzed in the positive analysis fitting direction relative to DMSO as the negative control and baseline of activity. Using a type of binding reporter, loss-of-signal activity can be used to understand changes in the binding as they relate to the gene AR. Furthermore, this assay endpoint can be referred to as a primary readout, because the performed assay has only produced 1 assay endpoint. To generalize the intended target to other relatable targets, this assay endpoint is annotated to the nuclear receptor intended target family, where the subfamily is steroidal.
Binding assays used specific radioligands (tritiated, iodinated) with non-radioactive competitive displacement ligands in agonist or antagonist protocols (as indicated) and various reference compounds and inhibitors to titrate specific binding to receptors and transporters. Most enzyme assays (CYPs, kinases, phosphatases, proteases, HDACs) used recombinant protein and specific substrates (fluorescence mostly, some colorimetric and radioactive) and inhibitors, followed by a biochemical separation of substrate and product. All assays for the biochemical HTS were initially run in duplicate at a single concentration (10 uM for CYP450 assays and 25 uM for all others). […] Each assay was run with positive and negative controls, and concurrent controls on every plate. The follow-up (secondary) screen tested active chemical-pairs in concentration series, as well as a few additional assays not tested in the primary screen, some selected negative inactives, and several cases re-run in the concentration series for confirmatory purposes.

Q: Which outcome does the source give for `CCN(CC)CCNc1ccc(CNC=O)c2sc3ccc(OC)cc3c(=O)c12` here?
A: inactive

Q: How did the AC50 turn out when `CCC(=C(c1ccc(O)cc1)c1ccc(OCCN(C)C)cc1)c1ccccc1` was run?
A: 6.21 µM (active) and 12.9 µM (active)

Q: How did the outcome turn out when `CCCCC(CC)COC(=O)CCCCC(=O)OCc1ccccc1` (stereo unspecified) was run?
A: inactive

Q: What does the source list for `OC1CCC(C2CCCCC2)CC1` (stereo unspecified)?
A: outcome: inactive; AC50: 22.4 µM (active)

Q: With `Cc1oc(-c2ccccc2)nc1CCOc1ccc(C[C@H](Nc2ccccc2C(=O)c2ccccc2)C(=O)O)cc1` as the compound, how does the outcome read?
A: inactive

Q: How did the AC50 turn out when `CCC(C)(C)C1CCC(O)CC1` (stereo unspecified) was run?
A: 32.1 µM (active)

Q: For `C[C@@H]1C[C@H]2[C@@H]3CCC4=CC(=O)C=C[C@]4(C)[C@@]3(F)[C@@H](O)C[C@]2(C)[C@@]1(O)C(=O)COP(=O)(O)O`, which AC50 is on record?
A: 0.0307 µM (active)

Q: With `CCCCCCCCCCCCCC[N+](C)(C)C` as the compound, how does the outcome read?
A: inactive

Q: For `O=C(O)c1ccccc1C(c1ccc(O)cc1)c1ccc(O)cc1`, which outcome is on record?
A: inactive

Q: How did the outcome turn out when `CC[C@H](c1ccc(O)cc1)[C@@H](CC)c1ccc(O)cc1` was run?
A: inactive

Q: With `C#C[C@]1(O)CC[C@H]2[C@@H]3CCC4=CC(=O)CC[C@@H]4[C@H]3CC[C@@]21C` as the compound, how does the AC50 read?
A: 5.99 nM (active) and 4.99 nM (active)

Q: Which AC50 does the source give for `O=C1OC2(c3ccccc31)c1cc(Br)c(O)c(Br)c1Oc1c2cc(Br)c(O)c1Br` here?
A: 38.1 µM (active)

Q: How did the AC50 turn out when `CC#C[C@]1(O)CC[C@H]2[C@@H]3CCC4=CC(=O)CCC4=C3[C@@H](c3ccc(N(C)C)cc3)C[C@@]21C` was run?
A: 16.7 nM (active) and 46.7 nM (active)

Q: For `Oc1cc2ccccc2c2ccccc12`, which AC50 is on record?
A: 10.1 µM (active)

Q: With `CCCOC(=O)c1ccc(O)cc1` as the compound, how does the outcome read?
A: inactive
